Potency and outcome data for 9 compounds are collected here from PubChem BioAssay (Tox21).

Values without a mark were called inactive. Records with an inconclusive call do not appear. Calls of active or inactive are those of the source. Unless noted, the call rests on the fitted dose curve; in most records, active means well fitted curve in the direction sought with a large enough effect in the repeat runs; inconclusive means weak or mixed curves; inactive means no such curve, though single readings can be large; an effect the other way counts as inactive or inconclusive.

Test [1] has as its target Luciferin 4-monooxygenase (Photinus pyralis) (UniProt P08659). The test can be described thus: qHTS assay to identify small molecule inhibitors of firefly luciferase (AID 1224835). Further: series mostly up to about 120 µM; nearly all actives have a fitted effect of over 25% in size. The method in brief: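 Biochemical qHTS: compounds run as interplate titrations against purified firefly enzyme, with D-luciferin and ATP each at its KM concentration. Light output recorded by CCD imaging.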
(In general: qHTS replaces the single test concentration by a dilution series.)

Test [2] can be described thus: qHTS assay to identify small molecule agonists of the constitutive androstane receptor (CAR) signaling pathway - cell viability counter screen (AID 1224836). Further: series mostly up to about 92 µM; nearly all actives have a fitted effect of over 45% in size. The method in brief:
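Compound titrations (15 concentrations) went onto HepG2-CYP2B6-hCAR cells 4 h after seeding, alongside PK11195 at a final 0.75 uM; a 23 h, 37 C/5% CO2 incubation preceded CellTiter-Fluor viability measurement.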

Test [3] can be described thus: qHTS assay to identify small molecule antagonists of the constitutive androstane receptor (CAR) signaling pathway - cell viability counter screen (AID 1224837). Further: series mostly up to about 92 µM; nearly all actives have a fitted effect of over 45% in size. The method in brief: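 HepG2 cells stably expressing hCAR and a CYP2B6-2.2kb reporter were plated and pre-incubated 4 hr at 37 C/5% CO2, then given compounds at 15 concentrations plus 50 nM CITCO (final). After 23 hr, viability was read by CellTiter-Fluor fluorescence.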

Test [4] addresses Nuclear receptor subfamily 1 group I member 3 (Homo sapiens) (UniProt Q14994). Put plainly: qHTS assay to identify small molecule antagonists of the constitutive androstane receptor (CAR) signaling pathway (AID 1224838). Further: nearly all actives have a fitted effect of over 40% in size. In a few lines:
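HepG2 cells stably co-transfected with hCAR and a CYP2B6-2.2kb luciferase reporter were seeded 4 h before compound addition at 15 concentrations. Cells were stimulated with 50 nM CITCO (final) for 24 h at 37 C; luciferase luminescence was then read.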

Test [5] shares this target. The test can be described thus: qHTS assay to identify small molecule agonists of the constitutive androstane receptor (CAR) signaling pathway (AID 1224839). Further: nearly all actives have a fitted effect of over 15% in size. Further: potency means the concentration at half of the fitted maximal effect.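 On activation: HepG2 cells stably carrying human CAR and a CYP2B6 luciferase reporter; series mostly up to about 92 µM.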 In a few lines:
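In this screen, CAR-driven CYP2B6 promoter activity is measured by luminescence in HepG2-CYP2B6-hCAR cells after 24 h with test compounds and 0.75 uM PK11195 (final concentration).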

Test [6] in a line: qHTS assay to identify small molecule antagonists of the estrogen related receptor signaling pathway with the pleiotropic PPARgamma coactivator (PGC) from Tox21 10K library - cell viability counter screen (AID 1224840; active means well fitted cell-killing curve with a large enough effect in the repeat runs, not every such curve was filed as active; further: nearly all actives have a fitted effect of over 40% in size). The method in brief:
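PGC/ERR cells were seeded at 2,000 cells/well and left 6 hours at 37 C/5% CO2 before pin-tool addition of compounds in DMSO. After 17.5 hours at 37 C, CellTiter-Fluor was added and fluorescence read 30 minutes later.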

The nature of test [7]: qHTS assay to identify small molecule agonists of the hypoxia (HIF-1) signaling pathway - cell viability counter screen (AID 1224844; calls by dose curve; further: nearly all actives have a fitted effect of over 50% in size). In a few lines:
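HRE-bla ME-180 cells in medium with 0.5% dialyzed FBS were preincubated 5 hrs at 37C, exposed to compounds for 17 hrs, then viability was read as CellTiter-Glo luminescence after 30 min at room temperature, in the reporter wells.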

Test [8] in a line: qHTS assay to identify small molecule agonists of H2AX (AID 1224845; active means well fitted activation curve with a large enough effect in the signal ratio in the repeat runs, not every such curve was filed as active; the % refers to the signal ratio). The method in brief: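 Wild-type CHO-K1 cells, plated overnight, exposed 3hr at 37C to 15 concentrations (0.76% DMSO final). Lysed, then HTRF anti-pH2AX (S139) cryptate and anti-H2AX-d2 antibodies, 24 hr room temperature; 665/620 nm emission read.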
Test [9] is described as follows: qHTS assay to identify small molecule agonists of the hypoxia (HIF-1) signaling pathway (AID 1224846; active means well fitted activation curve with a large enough effect in the signal ratio in the repeat runs, not every such curve was filed as active; the % refers to the signal ratio). The method in brief: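 HRE-bla ME-180 cells (beta-lactamase reporter under hypoxia response element) were plated at 2,000 cells/well in medium with 0.5% dialyzed FBS, rested 5 hrs, then given compounds in DMSO for 17 hrs at 37C, 5% CO2. Reporter induction was read with CCF4-AM FRET substrate.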

The nature of test [10]: qHTS assay to identify small molecule agonists of H2AX - cell viability counter screen (AID 1224847; calls by dose curve; further: top concentration of the series differs between compounds; nearly all actives have a fitted effect of over 30% in size). The method in brief:
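Read-out: CellTiter-Glo luminescence, 30 min RT. Cells: wild-type CHO-K1, 1000/well, 10% FBS, plated overnight at 37C. Treatment: 15 concentrations, 3 hr, 37C, 0.76% DMSO.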

A short description of test [11]: qHTS RealTime-Glo MT Cell Viability Assay in HepG2 cells - 24 hour (AID 1224867). Further: nearly all actives have a fitted effect of over 50% in size. In a few lines: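 Luminescence read-out: viable HepG2 cells reduce a prosubstrate to a NanoLuc substrate, giving a signal proportional to live cell number. Reads taken at 0, 8, 16, 24, 32 and 40 h of compound exposure at 37 C.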
A short description of test [12]: qHTS RealTime-Glo MT Cell Viability Assay in HEK293 cells - 32 hour (AID 1224868). Further: top concentration of the series differs between compounds; nearly all actives have a fitted effect of over 50% in size. The method in brief: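 Nonlytic real-time viability readout: viable cells convert prosubstrate to NanoLuc substrate, giving luminescence proportional to live cell number. HEK293, 600 cells/well, compound added after 5 h, continuous culture at 37 C.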
A short description of test [13]: A CellTox Green Cytotoxicity Assay to monitor cytotoxicity in HEK293 cells - 0 hour (AID 1224869). Further: nearly all actives have a fitted effect of over 50% in size. The method in brief:
(§1)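 HEK293 cells premixed with CellTox Green dye were seeded at 600 cells/well and left 5 h at 37 C/5% CO2 before pin transfer of 23 nL compound in DMSO. Fluorescence from dye bound to dead-cell DNA was read during 40 h treatment.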

Test [14] in a line: qHTS RealTime-Glo MT Cell Viability Assay in HepG2 cells - 40 hour (AID 1224870). Further: nearly all actives have a fitted effect of over 50% in size. The method in brief: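 HepG2 cells (600/well) mixed with RealTime-Glo MT reagent, settled 5 h at 37 C/5% CO2 before compound addition. Nonlytic NanoLuc luminescence from viable-cell prosubstrate reduction read repeatedly during 40 h treatment at 37 C.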
A short description of test [15]: A CellTox Green Cytotoxicity Assay to monitor cytotoxicity in HEK293 cells - 40 hour (AID 1224871). Further: nearly all actives have a fitted effect of over 45% in size. In a few lines:
as §1

The target of test [16] is Thyrotropin receptor (Homo sapiens) (UniProt P16473). Put plainly: qHTS assay to identify small molecule agonists of the thyroid stimulating hormone receptor (TSHR) signaling pathway (AID 1224843; calls by dose curve; further: nearly all actives have a fitted effect of over 45% in size). The method in brief: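 TSHR-HEK293 cells in agonist mode, 30 min room-temperature step, then cAMP measured by competitive HTRF (cAMP-d2 with anti-cAMP cryptate) after 1 h at room temperature. Tested at 15 concentrations in triplicate.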
Chain of Thyrotropin receptor (Homo sapiens) (P16473 whole entry, looked up): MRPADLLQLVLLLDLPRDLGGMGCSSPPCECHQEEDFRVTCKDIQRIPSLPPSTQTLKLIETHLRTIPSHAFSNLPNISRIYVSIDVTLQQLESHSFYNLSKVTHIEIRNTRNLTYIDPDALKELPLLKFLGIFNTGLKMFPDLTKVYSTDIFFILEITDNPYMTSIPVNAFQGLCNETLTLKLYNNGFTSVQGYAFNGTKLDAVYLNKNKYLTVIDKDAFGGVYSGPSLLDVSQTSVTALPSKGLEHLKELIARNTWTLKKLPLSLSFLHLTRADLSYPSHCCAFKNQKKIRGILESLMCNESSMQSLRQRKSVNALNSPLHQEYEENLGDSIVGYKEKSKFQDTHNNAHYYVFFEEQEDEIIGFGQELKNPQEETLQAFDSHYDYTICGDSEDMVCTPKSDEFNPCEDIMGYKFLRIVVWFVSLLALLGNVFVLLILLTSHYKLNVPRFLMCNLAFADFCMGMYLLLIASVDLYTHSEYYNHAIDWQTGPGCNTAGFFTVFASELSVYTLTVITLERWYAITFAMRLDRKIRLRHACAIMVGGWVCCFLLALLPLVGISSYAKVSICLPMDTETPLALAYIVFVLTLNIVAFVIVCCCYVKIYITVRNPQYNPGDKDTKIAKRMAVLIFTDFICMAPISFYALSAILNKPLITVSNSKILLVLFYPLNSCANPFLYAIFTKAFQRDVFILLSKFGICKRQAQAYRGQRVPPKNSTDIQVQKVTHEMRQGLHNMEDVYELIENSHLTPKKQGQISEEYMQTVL

Chain of Nuclear receptor subfamily 1 group I member 3 (Homo sapiens) (Q14994 whole entry, looked up): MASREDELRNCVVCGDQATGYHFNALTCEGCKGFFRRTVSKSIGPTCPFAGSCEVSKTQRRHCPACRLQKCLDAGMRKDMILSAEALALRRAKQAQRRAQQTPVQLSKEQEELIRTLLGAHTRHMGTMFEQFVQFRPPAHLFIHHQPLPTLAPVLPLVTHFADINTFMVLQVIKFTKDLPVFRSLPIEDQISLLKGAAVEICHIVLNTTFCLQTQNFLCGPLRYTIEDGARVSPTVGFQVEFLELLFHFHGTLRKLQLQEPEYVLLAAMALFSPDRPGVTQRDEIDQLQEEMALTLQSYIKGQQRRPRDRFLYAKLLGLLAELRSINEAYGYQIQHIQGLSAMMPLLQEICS
Chain of Luciferin 4-monooxygenase (Photinus pyralis) (P08659 whole entry, looked up): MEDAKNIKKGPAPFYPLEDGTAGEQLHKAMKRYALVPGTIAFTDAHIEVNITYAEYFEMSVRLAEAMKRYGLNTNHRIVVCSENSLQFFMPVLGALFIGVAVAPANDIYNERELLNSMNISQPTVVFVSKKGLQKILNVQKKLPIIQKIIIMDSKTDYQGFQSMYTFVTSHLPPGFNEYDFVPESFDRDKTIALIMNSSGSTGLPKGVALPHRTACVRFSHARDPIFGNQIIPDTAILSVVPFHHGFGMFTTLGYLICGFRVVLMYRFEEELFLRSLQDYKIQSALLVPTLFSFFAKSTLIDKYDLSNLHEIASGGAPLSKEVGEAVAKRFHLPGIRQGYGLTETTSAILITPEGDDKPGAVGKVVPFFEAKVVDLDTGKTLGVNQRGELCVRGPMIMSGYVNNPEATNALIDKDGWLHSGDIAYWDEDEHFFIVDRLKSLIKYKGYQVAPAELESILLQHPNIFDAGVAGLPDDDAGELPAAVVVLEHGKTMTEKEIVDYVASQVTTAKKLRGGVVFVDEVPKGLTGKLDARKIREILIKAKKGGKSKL

For the compound `CCCSC(=O)Cl`, the Potency entry in test [1], in test [2], in test [3], in [4], in test [5] and in [6] was “inactive” each time. In addition, the Potency result in test [7], in [8], in test [10], in test [11], in test [12] and in test [13] was “inactive” each time. Besides, the Potency result in [14] and in test [15] was “inactive” in each case. For the same compound, the compound was classed as inactive in test [9].
Take `ClC(Cl)C(Cl)Cl`: the Potency entry in [1], in test [2], in test [3], in test [4], in test [5] and in test [6] was “inactive” throughout. Also, the Potency result in [7], in [10], in [11], in test [12], in test [13] and in test [14] was “inactive” each time. The Potency result in [15] was “inactive”. In [9], the compound was called inactive.
Turning to `C(CCOCC1CO1)COCC1CO1` (configuration not stated), the Potency entry in test [1], in test [2], in test [3], in test [4], in test [5] and in test [6] was “inactive” throughout. Also, the Potency entry in [16], in [8], in [10], in test [11], in test [13] and in test [14] was “inactive” in each case. Moreover, in test [15], the Potency result is “inactive”.
In the case of `CCOC(=O)N(C)C(=O)CSP(=S)(OCC)OCC`, the Potency entry in test [1], in [2], in test [3], in test [4], in test [6] and in [7] was “inactive” in each case. The Potency entry in test [8], in test [10], in test [11], in test [12], in [13] and in test [14] was “inactive” each time. Moreover, in test [15], the Potency entry was “inactive”. Further, the Potency in [5] was 34.4 µM (active). Also, the compound was called inactive in test [9].
On to `CCC1(c2ccccc2)C(=O)N=C(O)NC1=O` (configuration not stated), for which the Potency result in [1], in [2], in test [3], in test [4], in test [5] and in test [6] was “inactive” in each case. In addition, the Potency result in test [16], in test [7], in test [8], in test [10], in test [11] and in test [12] was “inactive” in each case. For the same compound, the Potency result in test [13], in test [14] and in test [15] was “inactive” throughout. Further, the compound was classed as inactive in [9].
For `O=C(Nc1ccccc1)c1ccccc1I`, the Potency result in test [1], in test [2], in test [3], in test [4], in test [6] and in [16] was “inactive” throughout. Further, the Potency entry in test [7], in test [8], in test [11], in test [13], in test [14] and in test [15] was “inactive” in each case. Further, the Potency in test [5] was 61.1 µM (active). Also, the call in test [9] was inactive.
Regarding `ClCC(Cl)(Cl)Cl`, the Potency entry in test [1], in [2], in [3], in test [4], in [5] and in [6] was “inactive” throughout. The Potency result in [7], in [8], in test [10], in [11], in [12] and in [13] was “inactive” each time. Also, the Potency result in test [14] and in [15] was “inactive” in each case. Besides, the call in [9] was inactive.
With `O=[N+]([O-])c1cc(Cl)c(Cl)c(Cl)c1`, the Potency entry in test [1], in test [2], in test [3], in test [4], in test [5] and in test [6] was “inactive” each time. The Potency result in [16], in test [7], in [10], in test [11], in [12] and in test [13] was “inactive” throughout. In addition, in test [14], the Potency entry was “inactive”. Also, the compound was called inactive in [9].
Regarding `CCN(CC)c1nc(C)cc(OP(=S)(OC)OC)n1`, the Potency result in [1], in [2], in [3], in test [4], in test [6] and in test [16] was “inactive” in each case. The Potency result in test [7], in test [8], in test [10], in [11], in [12] and in test [13] was “inactive” each time. The Potency result in [14] and in test [15] was “inactive” in each case. Further, the Potency in test [5] was 48.6 µM (active). Besides, in [9], the call was inactive.
